This is an account of results in paper PMC7862700, “An all-to-all approach to the identification of sequence-specific readers for epigenetic DNA modifications on cytosine”.

Holding throughout (assay): DAPPL (digital affinity profiling via proximity ligation, sequencing); 10 mM Tris-HCl pH 7.5, 50 mM NaCl, 1 mM DTT, 4% glycerol, room temperature, 30 min; GST-TFs on glutathione beads, 16-mer random dsDNA library, 0.1% formaldehyde crosslink after washing; high values mean tight binding
What all share (details): protein: recombinant; tags: N-terminal GST; dsDNA, one strand shown

In one assay the target is T1, ETV2 (Homo sapiens, UniProt O00321 1-342).
T1 sequence: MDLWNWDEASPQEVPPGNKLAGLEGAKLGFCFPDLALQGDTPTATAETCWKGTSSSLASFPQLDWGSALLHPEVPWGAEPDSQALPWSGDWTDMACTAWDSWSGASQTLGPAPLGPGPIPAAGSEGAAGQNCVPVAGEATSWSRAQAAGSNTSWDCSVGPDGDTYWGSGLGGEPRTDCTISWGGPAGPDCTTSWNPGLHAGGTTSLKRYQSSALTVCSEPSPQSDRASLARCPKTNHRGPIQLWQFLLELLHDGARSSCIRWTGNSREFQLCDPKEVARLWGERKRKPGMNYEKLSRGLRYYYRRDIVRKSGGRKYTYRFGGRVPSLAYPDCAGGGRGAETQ
The method, boiled down: (§1)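 Each value of binding signal is a hexamer's read frequency for a factor divided by the same hexamer's frequency in the tag-only sample. Barcoded, bead-captured GST fusions of human transcription factors made in yeast were pooled with that sample and incubated with 200 nmole of a random double-stranded 16-mer DNA library in Tris/NaCl/DTT/glycerol buffer at room temperature for 30 min. Washing, 0.1% formaldehyde crosslinking, proximity ligation, PCR and Illumina NextSeq500 sequencing followed.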

In the next assay the target is T2, ELF3 (Homo sapiens, UniProt P78545 1-371).
T2 sequence: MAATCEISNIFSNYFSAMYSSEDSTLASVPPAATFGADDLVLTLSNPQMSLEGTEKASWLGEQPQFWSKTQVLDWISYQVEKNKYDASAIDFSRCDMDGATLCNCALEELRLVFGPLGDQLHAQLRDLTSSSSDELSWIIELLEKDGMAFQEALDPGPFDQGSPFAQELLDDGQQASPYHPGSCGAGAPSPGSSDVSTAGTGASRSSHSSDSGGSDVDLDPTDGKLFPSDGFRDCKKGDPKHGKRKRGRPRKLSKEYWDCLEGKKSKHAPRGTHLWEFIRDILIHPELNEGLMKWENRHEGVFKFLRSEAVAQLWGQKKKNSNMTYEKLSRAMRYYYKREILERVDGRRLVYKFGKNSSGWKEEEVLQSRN
The method, boiled down: as §1

The target of a further assay is CRX (Homo sapiens, UniProt O43186 1-299). The method in brief: as §1
Sequence of CRX (O43186 whole entry): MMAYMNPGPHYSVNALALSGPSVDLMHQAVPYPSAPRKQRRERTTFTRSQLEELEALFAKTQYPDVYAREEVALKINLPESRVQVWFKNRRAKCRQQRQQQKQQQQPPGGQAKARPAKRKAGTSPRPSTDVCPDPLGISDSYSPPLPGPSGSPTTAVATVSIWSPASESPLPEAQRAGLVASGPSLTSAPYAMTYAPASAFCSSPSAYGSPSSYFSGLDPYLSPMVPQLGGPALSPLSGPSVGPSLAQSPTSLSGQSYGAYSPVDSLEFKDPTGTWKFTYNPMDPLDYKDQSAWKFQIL
The target of another assay is ETV1 (Homo sapiens, UniProt P50549 1-477). The method, boiled down:
as §1

For the next assay, the target named is T3, ETV3L (Homo sapiens, UniProt Q6ZN32 1-361).
T3 sequence: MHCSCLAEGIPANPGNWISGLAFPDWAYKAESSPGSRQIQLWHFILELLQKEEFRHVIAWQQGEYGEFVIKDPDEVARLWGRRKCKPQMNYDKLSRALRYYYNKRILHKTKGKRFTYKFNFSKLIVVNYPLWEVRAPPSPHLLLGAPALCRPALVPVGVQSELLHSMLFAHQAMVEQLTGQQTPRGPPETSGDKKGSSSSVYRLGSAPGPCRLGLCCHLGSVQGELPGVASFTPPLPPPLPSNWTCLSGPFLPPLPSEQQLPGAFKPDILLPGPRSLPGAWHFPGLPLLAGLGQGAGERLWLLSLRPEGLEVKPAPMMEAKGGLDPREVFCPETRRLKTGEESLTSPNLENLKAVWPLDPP
The method, boiled down:
as §1

The next assay deals with T4, ETS2 (Homo sapiens, UniProt P15036 1-469).
T4 sequence: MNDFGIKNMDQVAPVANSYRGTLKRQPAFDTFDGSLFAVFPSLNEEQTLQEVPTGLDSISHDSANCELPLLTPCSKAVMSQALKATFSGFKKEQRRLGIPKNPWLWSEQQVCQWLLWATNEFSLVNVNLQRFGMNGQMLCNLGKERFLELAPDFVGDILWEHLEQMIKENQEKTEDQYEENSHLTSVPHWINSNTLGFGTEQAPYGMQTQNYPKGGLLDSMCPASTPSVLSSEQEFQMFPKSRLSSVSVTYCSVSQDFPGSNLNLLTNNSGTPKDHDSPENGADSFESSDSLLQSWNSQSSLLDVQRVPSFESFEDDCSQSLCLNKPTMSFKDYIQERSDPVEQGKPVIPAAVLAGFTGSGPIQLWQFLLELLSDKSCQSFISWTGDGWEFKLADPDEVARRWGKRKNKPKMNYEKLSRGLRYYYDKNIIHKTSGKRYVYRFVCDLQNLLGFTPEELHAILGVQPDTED
The method, boiled down: as §1

Another assay concerns the target T5, SPDEF (Homo sapiens, UniProt O95238 1-335).
T5 sequence: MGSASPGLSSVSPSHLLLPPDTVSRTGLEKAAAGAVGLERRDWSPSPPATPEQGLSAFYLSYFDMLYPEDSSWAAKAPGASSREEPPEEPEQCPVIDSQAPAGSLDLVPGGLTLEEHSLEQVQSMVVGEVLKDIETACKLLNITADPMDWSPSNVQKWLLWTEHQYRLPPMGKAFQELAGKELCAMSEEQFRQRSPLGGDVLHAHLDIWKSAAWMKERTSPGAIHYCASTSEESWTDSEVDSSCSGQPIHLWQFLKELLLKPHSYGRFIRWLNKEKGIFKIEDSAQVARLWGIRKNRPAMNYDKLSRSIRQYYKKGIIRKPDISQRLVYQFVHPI
The method in brief: as §1

The target of the next assay is T6, ETV7 (Homo sapiens, UniProt Q9Y603 1-341).
T6 sequence: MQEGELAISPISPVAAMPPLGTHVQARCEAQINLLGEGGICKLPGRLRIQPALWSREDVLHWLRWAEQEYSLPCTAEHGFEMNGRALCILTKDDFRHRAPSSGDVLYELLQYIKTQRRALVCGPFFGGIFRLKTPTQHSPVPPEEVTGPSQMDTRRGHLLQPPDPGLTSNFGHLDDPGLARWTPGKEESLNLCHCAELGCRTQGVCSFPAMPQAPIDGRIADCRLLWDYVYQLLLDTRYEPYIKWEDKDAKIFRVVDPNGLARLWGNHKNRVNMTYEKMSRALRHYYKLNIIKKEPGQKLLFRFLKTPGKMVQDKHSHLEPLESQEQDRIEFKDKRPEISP
The method in brief:
as §1

A further assay addresses T7, ELF5 (Homo sapiens, UniProt Q9UKW6-2 1-255).
T7 sequence: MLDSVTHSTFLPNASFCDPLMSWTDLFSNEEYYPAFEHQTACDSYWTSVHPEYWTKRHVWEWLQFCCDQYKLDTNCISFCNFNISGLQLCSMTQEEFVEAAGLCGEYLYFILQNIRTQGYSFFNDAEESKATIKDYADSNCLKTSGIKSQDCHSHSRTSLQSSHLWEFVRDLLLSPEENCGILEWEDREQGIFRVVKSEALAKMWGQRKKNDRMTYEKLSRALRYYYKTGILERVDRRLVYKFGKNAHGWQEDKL
The method, boiled down:
as §1

For another assay, the target named is T8, ETV3 (Homo sapiens, UniProt P41162-2 1-143).
T8 sequence: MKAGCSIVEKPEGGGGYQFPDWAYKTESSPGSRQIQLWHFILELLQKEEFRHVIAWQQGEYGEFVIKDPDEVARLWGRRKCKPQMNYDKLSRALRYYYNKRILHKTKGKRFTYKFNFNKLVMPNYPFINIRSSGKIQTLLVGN
The method, boiled down: as §1

The target in a further assay is ETV6 (Homo sapiens, UniProt P41212 1-452). The method, boiled down: as §1
Sequence of ETV6 (P41212 whole entry): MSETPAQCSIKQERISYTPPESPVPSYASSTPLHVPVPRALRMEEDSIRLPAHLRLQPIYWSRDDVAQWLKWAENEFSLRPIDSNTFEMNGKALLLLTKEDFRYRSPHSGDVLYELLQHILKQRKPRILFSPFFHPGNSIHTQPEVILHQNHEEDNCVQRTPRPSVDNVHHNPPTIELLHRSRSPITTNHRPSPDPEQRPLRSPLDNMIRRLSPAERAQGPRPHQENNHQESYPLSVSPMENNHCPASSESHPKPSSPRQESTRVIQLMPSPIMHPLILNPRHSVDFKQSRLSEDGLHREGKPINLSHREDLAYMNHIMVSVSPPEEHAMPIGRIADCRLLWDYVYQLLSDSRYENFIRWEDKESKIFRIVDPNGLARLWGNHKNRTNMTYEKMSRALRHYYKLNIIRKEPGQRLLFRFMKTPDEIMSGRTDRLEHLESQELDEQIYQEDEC

Sequence of ETV1 (P50549 whole entry): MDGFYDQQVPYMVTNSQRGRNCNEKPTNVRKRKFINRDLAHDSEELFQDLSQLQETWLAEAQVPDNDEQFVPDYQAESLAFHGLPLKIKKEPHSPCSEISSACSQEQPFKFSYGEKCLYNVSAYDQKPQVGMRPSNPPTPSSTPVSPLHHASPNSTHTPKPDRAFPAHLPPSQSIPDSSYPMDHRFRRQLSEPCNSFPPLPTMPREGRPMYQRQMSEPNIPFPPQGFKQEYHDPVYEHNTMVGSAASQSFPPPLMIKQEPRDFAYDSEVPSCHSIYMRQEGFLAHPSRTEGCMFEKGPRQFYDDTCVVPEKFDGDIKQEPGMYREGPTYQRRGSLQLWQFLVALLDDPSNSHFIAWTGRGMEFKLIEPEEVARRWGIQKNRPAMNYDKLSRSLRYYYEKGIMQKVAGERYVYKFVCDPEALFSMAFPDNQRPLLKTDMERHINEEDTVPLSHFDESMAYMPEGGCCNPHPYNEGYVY

As to CGCGAT, the binding signal was 1.17 fold enrichment (6-mer frequency, TF over GST control) with ETV2; 1.15 fold enrichment (6-mer frequency, TF over GST control) with ELF3; 1.1 fold enrichment (6-mer frequency, TF over GST control) in the assay with CRX; 1.08 fold enrichment (6-mer frequency, TF over GST control) with ETV1; 1.06 fold enrichment (6-mer frequency, TF over GST control) with ETV3L; 1.07 fold enrichment (6-mer frequency, TF over GST control) with ETS2. Also, the binding signal with SPDEF was 1.05 fold enrichment (6-mer frequency, TF over GST control); with ETV7, 1.05 fold enrichment (6-mer frequency, TF over GST control); in the assay with ELF5 it was 1.04 fold enrichment (6-mer frequency, TF over GST control); with ETV3, 1.08 fold enrichment (6-mer frequency, TF over GST control); with ETV6 it was 1.05 fold enrichment (6-mer frequency, TF over GST control).
